# Screens (PubChem BioAssay)
# This is a sample that favours compounds with a hit; in the whole collection about 2% have one here.
# FUS suppressor – qHTS for Suppressors of FUS Proteinopathy: Primary screen using FUS-linked yeast assay | S. cerevisiae FUS-expressing, growth rescue, OD600, 24 h | actives 0.24% (n = 390,000) | AID 1347120, 2019 | Potency, µM (highest dose often 76.6 µM), hits mostly activators;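 further: potency means the concentration at half of the fitted maximal effect; plate controls were DMSO vehicle for no effect and reference control for full effect; nearly all actives have a fitted effect of over 55% in size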
#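 Compound concentration series was pinned onto galactose-induced FUS-expressing yeast seeded at OD 0.005. Plates sat 24hr at 30C; absorbance at 600 nm gave growth. DMSO served as background control.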
# Abeta rescue – qHTS for compounds that reverse cellular toxicity of Amyloid beta (A-beta) peptide in yeast: Primary Screen. Potency, µM (top dose mostly 46.1 µM), usual class: activators. actives 0.063% (n = 410,000). yeast expressing A-beta42, growth rescue, OD600, 48 h; response scale: 0% DMSO, 100% iron-clioquinol control. AID 1347071, 2019; further: potency means the concentration at half of the fitted maximal effect; nearly all actives have a fitted effect of over 55% in size
#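 Yeast growth medium received pinned compounds, then yeast cells expressing toxic A-beta were added; plates incubated at 30 C for 48 hr. Growth read as absorbance at 600 nm, normalized to DMSO and equimolar FeCl3 plus clioquinol controls.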
# aSyn rescue – qHTS of alpha-syn Inhibitors. Potency, µM (titrated, usually from 46.1 µM), inactives show top-dose growth rescue (activation), hits mostly activators. Yeast expressing alpha-synuclein, growth rescue, BacTiter-Glo, 24 h. actives 0.14% (n = 370,000); further: potency means the concentration at half of the fitted maximal effect; % of control where 0% means no effect; nearly all actives have a fitted effect of over 65% in size
#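 Galactose-induced alpha-syn yeast (OD600=0.02, raffinose-pregrown) + pinned cpd, 24 hr, 30 deg C; growth by BacTiter-Glo luminescence. Growth restoration scores as activation.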
# TDP-43 yeast inh – qHTS of TDP-43 Inhibitors; TDP-43 expressing yeast growth rescue, BacTiter-Glo, 24 h; Potency, µM (series often up to 46.1 µM), for inactives: top-dose growth rescue (activation), most hits filed as activators; actives 1.8% (n = 410,000); AID 652104, 2013; further: potency means the concentration at half of the fitted maximal effect; % of control where 0% means no effect; nearly all actives have a fitted effect of over 50% in size
#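 Galactose-induced TDP-43 yeast, OD600=0.02, compound pinned; 24 hr, 30 deg C; BacTiter-Glo luminescence for growth. Inhibitors of TDP-43 toxicity read as activators.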
# LDHA inh – qHTS assay for inhibitors of human lactate dehydrogenase. L-lactate dehydrogenase A chain (Homo sapiens), P00338. purified LDHA, NADH/diaphorase-resazurin fluorescence; stronger effect = lower value. activity change, % (values are at about 110 or 230 µM). actives 0.15% (n = 480,000); in the data active means activity change below about -30%; inconclusive means mostly about -25% to -30%;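 further: plate controls were DMSO wells for no effect and wells without enzyme for full effect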
#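 Resorufin fluorescence (ex540/em590), read at 0 and 20 min after diaphorase/resazurin addition, reports the NADH left after a 5 min room-temperature reaction of 2 nM human LDH5 with 0.06 mM NADH and 0.2 mM pyruvate.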
# mIDH1 inhibitor – qHTS for Inhibitors of mutant isocitrate dehydrogenase 1 (IDH1): qHTS; AID 602179, 2012; Isocitrate dehydrogenase [NADP] cytoplasmic (Homo sapiens), O75874; actives 0.093% (n = 390,000); IDH1-R132H enzyme, NADPH consumption, diaphorase/resazurin fluorescence; Potency, µM (titrated, usually from 76.6 µM), for the others: at the top dose activity change, negative = inhibition, actives largely listed as inhibitors; further: potency means the concentration at half of the fitted maximal effect; on the % scale 0 is the no-effect control and ±100 the full control effect; nearly all actives have a fitted effect of over 65% in size
# Target sequence (O75874 whole entry R132H, stated change not applied): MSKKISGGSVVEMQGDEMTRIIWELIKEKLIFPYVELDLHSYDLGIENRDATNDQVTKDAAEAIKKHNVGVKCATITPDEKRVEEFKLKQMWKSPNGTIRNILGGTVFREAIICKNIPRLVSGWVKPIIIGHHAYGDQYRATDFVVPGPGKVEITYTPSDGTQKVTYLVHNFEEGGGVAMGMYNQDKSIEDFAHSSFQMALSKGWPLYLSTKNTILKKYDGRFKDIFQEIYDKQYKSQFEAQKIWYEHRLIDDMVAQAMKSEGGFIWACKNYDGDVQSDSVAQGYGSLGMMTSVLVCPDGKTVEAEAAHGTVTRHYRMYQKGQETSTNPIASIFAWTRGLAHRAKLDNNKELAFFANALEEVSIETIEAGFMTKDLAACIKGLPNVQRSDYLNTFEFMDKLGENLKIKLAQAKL
#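 IDH1-R132H (0.5 ug/mL dispensed) in pH 7.5 Tris buffer was preincubated 30 min with compound, then given a substrate mix of 0.016 mM NADPH and 2 mM alpha-KG for 80 min at room temperature; remaining NADPH was read by diaphorase/resazurin fluorescence.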
# IDH1 autofl – qHTS for Inhibitors of mutant isocitrate dehydrogenase 1 (IDH1): Cherrypicks Autofluorescence Interference; shares compounds with mIDH1 inhibitor; Resorufin detection reagent fluorescence interference, cell-free; inhibition of signal, % at 51.2 µM; 750 tested, under 10 active; AID 623980, 2012;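 further: 0% = wells with normal resorufin and full inhibition = wells lacking resorufin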
# IDH1 WT – qHTS for Inhibitors of mutant isocitrate dehydrogenase 1 (IDH1): Cherrypicks in WT IDH1. shares compounds with mIDH1 inhibitor. WT IDH1 enzyme, NADPH diaphorase/resazurin fluorescence. Potency, µM (highest dose often 115 µM), without a hit: at the highest dose activity change, negative = inhibition, actives largely listed as inhibitors. actives 9% (n = 750). AID 623995, 2012;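 further: potency means the concentration at half of the fitted maximal effect; 0% = full WT IDH1 enzyme control and full inhibition = no enzyme wells; nearly all actives have a fitted effect of over 55% in size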
# Target sequence (O75874 whole entry, looked up): as the sequence (O75874 whole entry R132H, stated change not applied) above, with H132R counted along it
# mIDH1 confirm – qHTS for Inhibitors of mutant isocitrate dehydrogenase 1 (IDH1): Confirmation of Cherrypicks; actives 83% (n = 750); AID 624002, 2012; shares compounds with mIDH1 inhibitor; Potency, µM (series often up to 76.6 µM), for inactives: top-dose activity change, negative = inhibition, most hits filed as inhibitors; IDH1 R132H enzyme, NADPH diaphorase/resazurin fluorescence; further: potency means the concentration at half of the fitted maximal effect; nearly all actives have a fitted effect of over 50% in size
# An asterisk follows results filed as active; i = inactive; ? = inconclusive; . = no result shown; [ ] = remark or other dose. Unless noted, the call rests on the fitted dose curve; in most records, active means well fitted curve in the direction sought with a large enough effect; inconclusive means small, poorly fitted or top-dose-only effect, or another doubt; inactive means no such curve, though single readings can be large; an effect the other way counts as inactive or inconclusive.
SMILES,FUS suppressor,Abeta rescue,aSyn rescue,TDP-43 yeast inh,LDHA inh,mIDH1 inhibitor,IDH1 autofl,IDH1 WT,mIDH1 confirm
O=C(COc1ccccc1)N1CCN(c2ccc([N+](=O)[O-])c(N3CCCCC3)c2)CC1,i,i,1.3%,?,-1.8,-0.6%,.,.,.
O=C(C1=Cc2sc3c(c2CS1)CCCC3)N1CCCCC1,.,.,.,.,2.9,.,.,.,.
Cc1cc(OCc2cc(C(=O)N(C)CCc3cnn(C)c3)no2)cc(C)c1Cl,i,i,5.8%,3.4%,-3.3,3.9%,.,.,.
CCN1C(=O)[C@H]2[C@@H](c3ccc(-c4ccc(OC)cc4)c(OC)c3)N3CCCC[C@@]3(C(=O)OC)[C@H]2C1=O,i,i,?,12.3%,1.2,?,5.5,-4.9%,12.6µM*
CCS(=O)(=O)c1nc(-c2ccc(F)cc2)cc(C(F)(F)F)n1,.,.,.,.,4.2,.,.,.,.
Cc1cc(C(C)(C)C)oc1C(=O)N1CCN(C(=O)c2oc(C(C)(C)C)cc2C)CC1,i,i,0.4%,24.2%,-0.2,39.8µM*,-13.2,?,14.1µM*
Cc1ccc(C)c(OCCN)c1,.,.,.,.,-21.0,.,.,.,.
Cc1ccc(Sc2ccc(NC(=O)CCl)cc2)c(C)c1,i,?,16.3%,11.2µM*,-0.1,52.1µM*,3.5,?,44.7µM*
CSC1=NC(=O)/C(=C\c2cccc3ccccc23)S1,i,i,-18.9%,?,-16.9,58.5µM*,-5.4,70.8µM*,22.4µM*
S=C(NCC(c1ccccc1)c1ccccc1)Nc1ccc(Cl)cc1,.,.,.,.,1.3,.,.,.,.
CC(=O)N1CCc2c(sc3c2c(=O)n(-c2ccccc2Cl)c(=O)n3Cc2cccc(C)c2)C1,?,i,.,35.5µM*,4.3,31.6µM*,1.0,20µM*,15.8µM*
Cc1cc(NC(=O)CCCC(=O)N(c2ccccc2)C(C(=O)NC2CCCCC2)c2cccs2)no1 (stereo not given),i,i,-16.1%,15.2%,-1.4,?,1.4,9.4%,20µM*
CC(=O)N1CCc2c(sc3c2c(=O)n(-c2ccc(C)cc2)c(=O)n3Cc2c(F)cccc2Cl)C1,i,i,.,-17.6%,-2.2,?,3.1,35.5µM*,22.4µM*
COc1ccc(S(=O)(=O)N2CCC3(CC2)CC(=O)c2ccccc2O3)cc1,i,i,-1.5%,13.1%,0.0,3.6%,.,.,.
